Measured values published in PubChem BioAssay (NCATS).
Results filed as inconclusive are left out. Entries that show only a call come without a potency. Active and inactive are the calls of the source. Calls follow the shape of the dose curve; as a rule, active = well fitted inhibition curve with a large enough effect; inconclusive = small, poorly fitted or top-dose-only effect; inactive = flat fitted curve, though single readings scatter.

target: DNA repair nuclease/redox regulator APEX1 (Homo sapiens) (UniProt P27695); assay: qHTS Validation Assay for Inhibitors of the Human Apurinic/apyrimidinic Endonuclease 1 (APE1) (AID 1705); conditions: purified APE1 endonuclease activity, fluorescence, titration; series mostly up to 57.1 µM
Sequence (P27695 whole entry, looked up): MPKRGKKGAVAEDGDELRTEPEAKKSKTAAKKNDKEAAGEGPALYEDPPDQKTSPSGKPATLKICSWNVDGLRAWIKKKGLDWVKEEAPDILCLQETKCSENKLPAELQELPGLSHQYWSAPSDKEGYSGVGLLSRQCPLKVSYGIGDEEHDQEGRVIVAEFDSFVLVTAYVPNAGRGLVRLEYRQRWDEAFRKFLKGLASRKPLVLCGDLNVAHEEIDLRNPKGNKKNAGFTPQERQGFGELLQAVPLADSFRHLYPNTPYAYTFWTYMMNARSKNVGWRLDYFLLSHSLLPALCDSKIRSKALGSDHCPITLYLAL
Excerpt: Assay Provider: David M. Wilson, III, National Institute on Aging, NIH
Screening Center PI: Austin, C.P.
Screening Center: NIH Chemical Genomics Center [NCGC]
The apurinic/apyrimidinic endonuclease APE1 is the primary mammalian enzyme responsible for the removal of abasic (or AP) sites in DNA and functions centrally in the base excision DNA repair (BER) pathway. […] Thus, targeting APE1 could improve the efficacy of current treatment paradigms by promoting selective sensitization or protection of diseased and normal cells, respectively.
Inhibition of APE1 activity was screened by utilizing double-stranded short substrate containing tetrahydrofuran (THF) abasic site labeled with rhodamine-type fluorophore (TAMRA) at the 5'-end and with non-fluorescent Black Hole Quencher-2 (BHQ-2) at the opposing 3'-end. An increase in the fluorescence intensity due to incision of the abasic site by APE1 was used to measure the enzyme activity.
1. Substrate: 50 nM final concentration of TAMRA/BHQ-2 substrate dispensed throughout the plate.
2. Enzyme: […] nM APE1 final concentration in columns 1, 2, 5-48. Column 1 is neutral (100% activity)
3. Control: Pintool transfer of control inhibitor NSC-13755 to column 2 of all assay plates. Two-fold, 16 pt dilution in duplicate to produce final concentrations in the […] uM - […] nM range.
3. Buffer columns in columns 3 and 4 were used as negative control (no enzyme).
Three uL of enzyme were dispensed to 1536-well Greiner black solid bottom plates. Compounds (23 nL) were transferred via Kalypsys pintool. The plates were incubated for 15 min at room temperature, and then 1 uL of substrate solution was added to start the reaction. The plates were immediately transferred into ViewLux High-throughput CCD imager (Perkin-Elmer) in order to measure the reaction progress in kinetic mode (three reads every 60 seconds) using 525 nm excitation and 598 nm emission fluorescence protocol. The fluorescence intensity difference between the third and the first time points was used to compute reaction progress.
Potency is read from the fitted curve at half-maximal effect.

Question: Which Potency does the source give for `Cc1c(C)c2c(c(C)c1O)CCC(C)(CN1CCN(c3cc(N4CCCC4)nc(N4CCCC4)n3)CC1)O2` (configuration not stated) here?
Answer: inactive

Question: For `N#Cc1c(-c2ccccc2)no[n+]1[O-]`, which Potency is on record?
Answer: inactive

Question: Which Potency does the source give for `CC(C)C[C@H](N)CSSC[C@@H](N)CC(C)C` here?
Answer: inactive

Question: `C[C@H]1c2cccc(O)c2C(O)=C2C(=O)[C@]3(O)C(O)=C(C(N)=O)C(=O)C(N(C)C)[C@@H]3[C@@H](O)C21` (some centres not stated) was tested. Which Potency did it give?
Answer: inactive

Question: How did the Potency turn out when `O=S(=O)(O)C1CCNCC1` was run?
Answer: inactive

Question: How did the Potency turn out when `C#C[C@]1(O)CC[C@H]2C3CCC4=Cc5oncc5CC4(C)C3CCC21C` (some centres not stated) was run?
Answer: inactive

Question: Which Potency does the source give for `C=C[C@@H]1CN2CC[C@@H]1C[C@@H]2[C@H](O)c1ccnc2ccc(OC)cc12` here?
Answer: inactive

Question: With `N#CC(Cc1ccc(O)c(O)c1)C(=O)N1CCc2ccccc21` (configuration not stated) as the compound, how does the Potency read?
Answer: inactive

Question: How did the Potency turn out when `CC(=O)SC1CC2=CC(=O)CC[C@]2(C)C2CC[C@@]3(C)[C@@H](CC[C@@]34CCC(=O)O4)C12` (some centres not stated) was run?
Answer: inactive

Question: For `COc1cc2c(cc1O)CCC1C2CC[C@]2(C)[C@@H](O)CC[C@@H]12` (some centres not stated), which Potency is on record?
Answer: inactive

Question: Which Potency does the source give for `Cc1cc(N)c2ccccc2[n+]1CCCCCCCCCCCCCC[n+]1c(C)cc(N)c2ccccc21` here?
Answer: 28.2 µM (active)

Question: How did the Potency turn out when `C[C@]12C[C@H](O)C3[C@@H](CCC4=CC(=O)CC[C@@]43C)[C@@H]1CC[C@@H]2C(=O)CO` (some centres not stated) was run?
Answer: inactive

Question: With `CCCCN1CCC(COC(=O)c2cc(Cl)c(N)c3c2OCCO3)CC1` as the compound, how does the Potency read?
Answer: inactive

Question: `CN1CCN(CC/C=C2/c3ccccc3Sc3ccc(S(=O)(=O)N(C)C)cc32)CC1` was tested. Which Potency did it give?
Answer: inactive

Question: With `Nc1nc(Cl)nc2c1ncn2[C@@H]1O[C@H](COP(=O)(O)OP(=O)(O)OP(=O)(O)O)[C@H](O)[C@H]1O` as the compound, how does the Potency read?
Answer: inactive

Question: For `CC(=O)O[C@]1(C(C)=O)CC[C@H]2C3C=C(Cl)C4=CC(=O)[C@@H]5C[C@H]5[C@]4(C)C3CC[C@@]21C` (some centres not stated), which Potency is on record?
Answer: inactive

Question: How did the Potency turn out when `CC[C@H](C)C(=O)O[C@H]1CCC=C2C=C[C@H](C)[C@H](CC[C@@H]3C[C@H](O)CC(=O)O3)C21` (some centres not stated) was run?
Answer: inactive
